Screening results as filed in PubChem BioAssay.
The sample as a whole holds a higher share of hits than the screen did.
CHX counter = Cycloheximide Counterscreen for Small Molecule Inhibitors of Shiga Toxin; cell reporter, cycloheximide protein synthesis inhibition counterscreen; max response, %; hit rate 12% among 300,000; AID 2314, 2010; in the data active = max response mostly above about 13%, no sharp cut-off; inactive = mostly below about 14%; note: read at 38.3 µM for the half of the compounds with a filed dose; 0% is about no effect
NS1 inh = qHTS Assay for Inhibitors of Influenza NS1 Protein Function; Potency, µM (doses to about 46.1 µM), without a hit: at the top dose activity, positive = more growth; hit rate 0.4% among 270,000; calls by dose curve; note: potency is the fitted concentration of half-maximal effect; actives are rising curves; nearly all actives have a fitted effect of over 50% in size
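Compounds were scored for reversing the slow growth caused by influenza A NS1 in S. cerevisiae, measured by optical density at 600 nm. Assay medium contained 2% galactose at pH 6.0; NS1-free yeast of the same strain were the positive control.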
Shiga toxin inh = A qHTS for Small Molecule Inhibitors of Shiga Toxin; Vero cells, Shiga toxin protein synthesis inhibition reporter; inhibition, % at 38.7 µM; hit rate 9.2% among 290,000; in the data active = inhibition mostly above about 28%, no sharp cut-off; inactive = mostly below about 43%; note: 0% is about no effect
AmpC inh no detg = qHTS Inhibitors of AmpC Beta-Lactamase (assay without detergent) | P00811 | AmpC nitrocefin hydrolysis, absorbance 480 nm, 0.0001% Triton | Potency, µM (top dose mostly 57.1 µM), without a hit: top-dose activity change, negative = inhibition, hits mostly inhibitors | hit rate 0.52% among 330,000;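 note: potency is the fitted concentration of half-maximal effect; plate controls were no compound for no effect and no enzyme for full effect; nearly all actives have a fitted effect of over 20% in size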
Target sequence (P00811 whole entry, looked up): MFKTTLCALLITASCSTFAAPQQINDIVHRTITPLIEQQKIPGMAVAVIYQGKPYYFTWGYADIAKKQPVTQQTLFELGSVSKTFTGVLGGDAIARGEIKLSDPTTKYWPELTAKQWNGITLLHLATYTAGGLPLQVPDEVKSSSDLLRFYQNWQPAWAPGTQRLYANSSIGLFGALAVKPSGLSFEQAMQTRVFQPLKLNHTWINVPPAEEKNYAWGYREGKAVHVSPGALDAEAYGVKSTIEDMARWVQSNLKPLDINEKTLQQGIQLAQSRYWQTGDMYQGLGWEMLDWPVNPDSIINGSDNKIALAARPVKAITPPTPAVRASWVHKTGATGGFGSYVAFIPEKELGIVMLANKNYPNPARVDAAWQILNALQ
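AmpC (5.3 nM in the dispensed reagent) in 20 mM phosphate pH 7.0 with 0.01% (detergent screen) or 0.0001% Triton X-100 was preincubated with compounds for 15 min at room temperature. Nitrocefin was then added from an 800 uM solution, and hydrolysis was followed at 480 nm.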
AmpC inh detg = qHTS Inhibitors of AmpC Beta-Lactamase (assay with detergent) | Potency, µM (doses to about 114 µM), without a hit: at the highest dose activity change, negative = inhibition, hits mostly inhibitors | AmpC hydrolysis of nitrocefin, absorbance 480 nm, 0.01% Triton | P00811 | hit rate 0.041% among 370,000;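 note: potency is the fitted concentration of half-maximal effect; 0% = no-compound wells and -100% = no-enzyme wells; nearly all actives have a fitted effect of over 25% in size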
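20 mM phosphate pH 7.0 + 0.01% (detergent screen) or 0.0001% Triton X-100; 5.3 nM AmpC reagent; cpd preinc 15 min RT; nitrocefin (800 uM stock) to start; A480 q20 s × 4 min; Activity was normalised to no-enzyme and no-compound control wells.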
Starred values were filed as active, the others as inactive; ? = inconclusive; . = no result given. Unless noted, calls come from the whole dose curve; as a rule, active = well fitted curve in the direction sought with a large enough effect; inconclusive = small, poorly fitted or top-dose-only effect, or another doubt; inactive = no such curve, though single readings can be large; an effect the other way counts as inactive or inconclusive.

SMILES	CHX counter	NS1 inh	Shiga toxin inh	AmpC inh no detg	AmpC inh detg
CC(=O)c1ccc(S(=O)(=O)Nc2ccc(-c3ccc(N4CCCCC4)nn3)cc2)cc1	.	.	.	.	4%
O=[N+]([O-])c1ccc(N2CCCCC2)cc1NCCOc1ccccc1	-2	12%	-3	-12%	-7%
CCc1cccc(NC(=O)CCCCCC2NC(=O)NC2C)c1 (stereo not drawn)	-2	.	-6	4%	5%
CN1CCN(c2ccc3ccccc3n2)CC1	.	-11%	.	.	.
CCS(=O)(=O)N1Cc2ccccc2CC1C(=O)Nc1nc(C)cs1 (stereo not drawn)	43*	3%	85*	-30%	2%
COC(=O)c1ccccc1NC(=O)C1=CC(c2cccs2)=NS(=O)(=O)N1C	2	12%	-1	-22%	-9%
COc1ccc2cc(C(=O)CS(=O)(=O)c3ccccc3)c(=O)oc2c1	21	-3%	25	-38%	-3%
CC[C@]12c3[nH]c4ccc(OC)cc4c3CCN1C(=O)C(CC(=O)NC(C)(C)C)C[C@@H]2C(=O)N1CCN(C(=O)c2ccco2)CC1 (stereo partly drawn)	.	.	.	89%	.
COc1ccc(NC(=O)c2noc3c2CCCCC3)cc1	42*	.	83*	-20%	1%
O=S(=O)(O)c1ccc2c(c1)-c1nc-2nc2[nH]c(nc3nc(nc4[nH]c(n1)c1ccc(S(=O)(=O)O)cc41)-c1ccc(S(=O)(=O)O)cc1-3)c1ccc(S(=O)(=O)O)cc21	-13	.	-6	.	.
O=C(Nc1cc2c(cc1Cl)OCCO2)c1ccco1	28*	-6%	93*	-11%	-5%
Cc1ccc2nc3sc(C(=O)NCc4ccco4)c(N)c3cc2c1	23*	-4%	68*	?	?
CC(C)(C)C1CCC(=O)N(CCOc2ccccc2)CC1 (stereo not drawn)	28*	-27%	43*	115%	-16%
COc1cc(C)ccc1OCC(=O)Nc1ccc2c(c1)OCO2	.	.	.	-23%	0%
Cn1c(=O)c2c(nc(CN3CCN(c4ccccc4F)CC3)n2Cc2ccc(F)cc2)n(C)c1=O	.	.	.	.	1%
COc1ccc(CNc2ccc(C(=O)O)cc2)cc1	26*	-102%	44*	-5%	-11%
COc1ccc(/C=C2/N=C3CCCCCN3C2=O)cc1	30*	.	75*	1%	6%
O=C(c1cc2ccccc2o1)c1nc2c(n1O)CCCCC2	47*	-42%	83*	-18%	-9%
O=C(NC1CCCc2ccccc21)c1ccc2c(c1)sc1nc(-c3ccccc3)cn12 (stereo not drawn)	.	.	.	.	19%
COC(=O)C1=CO[C@@H](C)[C@@H]2CN3CCc4c([nH]c5ccccc45)[C@@H]3C[C@H]12	-2	.	23	.	.
O=C(NN=Cc1ccc(O)cc1O)c1ccccc1NS(=O)(=O)c1cccs1	.	.	.	-35%	.
CN(C)C1=NCCN1CCCCc1ccccc1	.	.	.	1%	-9%
CCOC(=O)c1c(C)oc2c1c1c(c3ccccc32)OCN(Cc2cccnc2)C1	77*	-19%	131*	128%	8%
c1ccc(-n2nnc3ccccc32)cc1	1	-15%	15	-24%	?
O=c1oc(Nc2ccc(F)cc2)nc2ccccc12	17*	-14%	81*	-25%	-12%
SMILES	CHX counter	NS1 inh	Shiga toxin inh	AmpC inh no detg	AmpC inh detg
CCOc1ccccc1NC(=O)CSC1=Nc2ccccc2C2=NC(CC(=O)NC3CCCCC3)C(=O)N12 (stereo not drawn)	.	.	.	.	17%
Cc1ccc(CNC(=O)Cc2coc3cc(C)cc(C)c23)cc1	.	.	.	.	-8%
Cc1ccc(NC(=O)CSc2nc(-c3ccco3)cc(C(F)(F)F)n2)cc1	.	.	.	.	20%
COC(=O)c1c(NC(=O)COc2ccc(C)cc2Br)sc2c1CCCC2	.	.	.	.	14%
CC(C)c1ccc(NC(=O)COC(=O)C2=COCCO2)cc1	33*	-68%	74	-9%	1%
Cc1ccc(-c2c(C3C4C=CCCC4(C)C(=O)N3Cc3ccccc3)ccc3ccccc23)cc1 (stereo not drawn)	9	.	7	.	.
O=S(=O)(Cc1noc(-c2ccccc2Cl)n1)c1ccccn1	41*	3%	72*	-8%	10%
COc1ccc(N=c2oc3c(OC)cccc3cc2C(=O)NCc2ccco2)cc1OC	11	-30%	28	-26%	-7%
CN(C)c1ccc(/C=C/c2cccc[n+]2[O-])cc1	33*	-4%	59*	-9%	1%
COc1ccc(NC(=O)Nc2nnc(-c3cccs3)s2)cc1	25*	5%	61*	-30%	-2%
COc1cccc(OCCNc2cc(Cl)ccc2[N+](=O)[O-])c1	42*	-12%	73*	-8%	0%
Clc1c(-c2ccccc2)nnn1-c1ccccc1	56*	-19%	105*	-16%	-11%
O=C(Nc1ccccc1)C1=C[C@@H](C2CCCCC2)C[C@@H](OCc2ccc(CO)cc2)O1	40*	16%	84*	5%	9%
CCOC(=O)c1sc2nc3n(c(=O)c2c1C)CCCCC3	47*	-28%	103*	24%	?
CCN1/C(=C/C(=O)c2ccco2)Sc2ccccc21	24*	-148%	65	-20%	-12%
Nc1nn(-c2ccccc2)nc1C(=O)OCc1ccc(Cl)cc1	.	.	.	.	4%
Cc1cc(C(F)(F)F)c2c(N)c(C(=O)Nc3cc(C)on3)sc2n1	55*	-13%	117*	0%	1%
COc1ccccc1OCCCn1c(=O)oc2ccccc21	24*	3%	43*	-23%	-11%
O=C(O)/C=C/c1cnn(-c2ccccc2)c1	21*	0%	26	-15%	-4%
O=C(NCCOc1ccc(Cl)cc1)c1ccc2c(c1)OCCO2	.	.	.	-24%	3%
COc1ccc(S(=O)(=O)CC(=O)c2cc3cccc(C)c3oc2=O)cc1	7	11%	-3	-58%	2%
O=C(CSc1ncnc2c1nnn2Cc1ccccc1)NC1CCCCC1	-2	4%	-5	-8%	0%
Cn1c(CCNC(=O)c2ccccc2)nc2cc(NC(=O)c3ccco3)ccc21	18	-12%	82	-17%	7%
COC(=O)Cn1ncn2c(cc3oc(C)cc32)c1=O	40*	-1%	76*	-12%	0%
CCOC(=O)/C=C/c1cnn(-c2ccccc2)c1	89*	-3%	169*	-3%	8%
COc1cccc(NC(=S)Nc2ccc(Br)cc2Cl)c1	20*	0%	32	-36%	7%
CCc1nn(CC(=O)NCc2ccc(OC)cc2OC)c(=O)c2cc3c(OC)cccc3n12	.	.	.	.	18%
Cc1ccc2c(C)c(C(=O)N3CCN(Cc4ccc5c(c4)OCO5)CC3)oc2c1C	32*	-67%	75*	102%	-1%
